# Test results taken from PubChem BioAssay AID504333 (National Center for Advancing Translational Sciences (NCATS), 2011).
# In all, about 360,000 compounds went through this assay and about 16,000 (4.4%) were called active. Not shown: some 9% with an inconclusive outcome. Calls follow the shape of the dose curve; as a rule, active = well fitted inhibition curve with a large enough effect; inconclusive = small, poorly fitted or top-dose-only effect; inactive = no such curve, though single readings can be large or run the other way. What follows is part of a selection rich in actives, with near analogues and random picks from the rest. A call without a number means that no potency is given here.
# Biological target: Bromodomain adjacent to zinc finger domain protein 2B (Homo sapiens) (UniProt Q9UIF8)
# Assay: qHTS Assay for Inhibitors of BAZ2B; also: nearly all actives have a fitted effect of over 60% in size
# Conditions: AlphaScreen BAZ2B-H3K14Ac peptide displacement; series mostly up to 114 µM
# Procedure, shortened: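 BAZ2B 50 nM plus b-H3(5-23)K14Ac 50 nM, PBS pH 7.4/0.01% Tween-20, 30 min RT; compound added (max 110 uM), 30 min RT; streptavidin donor/Ni-chelate acceptor beads 10 ug/mL final, 20 min dark; AlphaScreen read.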
# Potency is read from the fitted curve at half-maximal effect.
# Sequence of Bromodomain adjacent to zinc finger domain protein 2B (Homo sapiens) (Q9UIF8 whole entry, looked up, the tested form may be a part): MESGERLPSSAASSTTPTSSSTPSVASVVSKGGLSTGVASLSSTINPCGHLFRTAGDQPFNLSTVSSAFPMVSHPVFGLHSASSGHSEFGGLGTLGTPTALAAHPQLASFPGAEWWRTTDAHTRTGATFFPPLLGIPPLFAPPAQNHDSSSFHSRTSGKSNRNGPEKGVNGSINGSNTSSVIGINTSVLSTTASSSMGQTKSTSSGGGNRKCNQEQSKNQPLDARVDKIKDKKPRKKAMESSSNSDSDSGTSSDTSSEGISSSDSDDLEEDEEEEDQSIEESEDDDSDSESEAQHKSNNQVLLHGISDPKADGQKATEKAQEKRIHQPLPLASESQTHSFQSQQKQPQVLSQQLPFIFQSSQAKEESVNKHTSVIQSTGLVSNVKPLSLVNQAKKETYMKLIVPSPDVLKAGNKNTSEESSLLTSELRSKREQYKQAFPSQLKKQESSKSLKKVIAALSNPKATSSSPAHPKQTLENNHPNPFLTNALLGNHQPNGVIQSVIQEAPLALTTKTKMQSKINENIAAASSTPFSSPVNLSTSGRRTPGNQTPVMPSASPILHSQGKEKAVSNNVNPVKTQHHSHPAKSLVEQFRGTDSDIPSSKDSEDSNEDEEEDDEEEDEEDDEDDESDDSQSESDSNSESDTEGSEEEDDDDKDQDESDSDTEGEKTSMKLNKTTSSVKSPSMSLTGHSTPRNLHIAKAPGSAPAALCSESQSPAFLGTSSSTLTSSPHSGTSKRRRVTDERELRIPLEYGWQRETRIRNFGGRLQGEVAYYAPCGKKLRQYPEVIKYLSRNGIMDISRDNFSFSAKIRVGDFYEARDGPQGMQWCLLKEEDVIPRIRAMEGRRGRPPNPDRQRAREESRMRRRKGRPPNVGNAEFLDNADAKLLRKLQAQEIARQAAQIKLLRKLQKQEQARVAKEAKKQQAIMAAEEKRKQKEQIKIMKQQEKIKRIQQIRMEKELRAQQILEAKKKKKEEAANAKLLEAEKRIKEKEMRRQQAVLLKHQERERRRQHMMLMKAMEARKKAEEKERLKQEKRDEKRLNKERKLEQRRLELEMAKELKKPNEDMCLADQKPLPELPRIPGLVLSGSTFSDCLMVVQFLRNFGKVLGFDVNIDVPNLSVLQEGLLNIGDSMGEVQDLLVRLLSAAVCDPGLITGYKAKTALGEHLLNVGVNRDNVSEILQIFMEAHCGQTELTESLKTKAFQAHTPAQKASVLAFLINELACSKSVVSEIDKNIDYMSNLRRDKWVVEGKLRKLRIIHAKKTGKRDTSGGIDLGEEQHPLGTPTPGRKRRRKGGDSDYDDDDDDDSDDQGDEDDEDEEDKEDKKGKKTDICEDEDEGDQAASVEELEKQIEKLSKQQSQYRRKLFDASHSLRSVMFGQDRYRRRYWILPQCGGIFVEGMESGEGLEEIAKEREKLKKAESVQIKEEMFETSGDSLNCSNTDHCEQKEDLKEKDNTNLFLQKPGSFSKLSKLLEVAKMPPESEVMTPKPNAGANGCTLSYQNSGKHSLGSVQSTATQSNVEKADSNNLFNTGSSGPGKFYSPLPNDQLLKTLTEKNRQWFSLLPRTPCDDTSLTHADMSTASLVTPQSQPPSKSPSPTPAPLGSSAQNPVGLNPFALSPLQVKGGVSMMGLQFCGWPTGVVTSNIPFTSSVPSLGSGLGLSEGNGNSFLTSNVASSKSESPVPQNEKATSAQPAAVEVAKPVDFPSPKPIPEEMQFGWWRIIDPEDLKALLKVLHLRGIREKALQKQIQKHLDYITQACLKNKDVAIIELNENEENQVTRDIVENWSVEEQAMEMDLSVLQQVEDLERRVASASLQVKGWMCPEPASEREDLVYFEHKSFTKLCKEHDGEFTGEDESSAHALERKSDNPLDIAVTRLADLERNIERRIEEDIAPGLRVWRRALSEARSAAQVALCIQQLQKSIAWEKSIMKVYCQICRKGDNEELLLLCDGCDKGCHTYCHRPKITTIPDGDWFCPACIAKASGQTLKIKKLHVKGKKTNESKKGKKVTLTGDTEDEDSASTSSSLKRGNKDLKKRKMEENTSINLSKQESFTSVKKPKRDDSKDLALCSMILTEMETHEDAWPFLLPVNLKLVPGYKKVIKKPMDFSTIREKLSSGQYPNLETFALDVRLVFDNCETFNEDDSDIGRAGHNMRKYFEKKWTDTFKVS
row,SMILES,Potency
1,CN1C(=O)/C(=C/c2ccco2)SC1=Nc1cccc(C(=O)O)c1,50.1 µM (active)
2,CCOc1ccccc1NC(=O)CN1CCCN(Cc2cccc(Cl)c2)S1(=O)=O,inactive
3,COc1ccc(C(=O)N2CCC(c3nc4ccccc4o3)CC2)cc1,inactive
4,O=C1C(Cc2ccc(O)cc2)NC(=S)N1Cc1ccccc1 (centres undefined),inactive
5,COc1ccc(N2CCN(c3ccc([N+](=O)[O-])nc3)CC2)cc1,inactive
6,CCN1CCN(C(c2ccc(C)cc2)c2c(O)cc(C)n(Cc3ccco3)c2=O)CC1 (centres undefined),inactive
7,Cc1ccc(OCc2n[nH]c(=S)n2-c2ccccc2)cc1,inactive
8,CC(CCCc1ccccc1)NC(=O)c1nn(-c2ccc(Cl)cc2)nc1CO (centres undefined),inactive
9,Cc1ccc(C(=O)Nc2c(C(=O)NC(C)(C)C)oc3ccccc23)cc1,inactive
10,Cc1cc2c(cc3c(SCc4cccc(Cl)c4)nnc(C)n32)o1,25.1 µM (active)
11,CN(CC1CCCO1)S(=O)(=O)c1ccc(C(=O)Nc2ccc([N+](=O)[O-])cc2)cc1 (centres undefined),inactive
12,CCOCCCNCc1cc(Br)ccc1OCC,inactive
13,COc1ccc(NC(=O)CSc2nc3ccccc3c(=O)n2C)cc1,inactive
14,CC(C)c1ccc(NC(=O)Cn2nnc(C(=O)NCCc3ccccc3)c2N)cc1,inactive
15,Cc1ccccc1CNC(=O)C1CCCN(S(=O)(=O)N(C)c2ccc(F)cc2)C1 (centres undefined),inactive
16,COc1cc(NS(=O)(=O)c2ccc3c(c2)OCC(C(=O)N2CCCC2)O3)cc(OC)c1 (centres undefined),inactive
17,O=C(CCOc1ccccc1)N(Cc1cccnc1)c1nc2ccc(Cl)cc2s1,inactive
18,COc1ccc(CN2C(=O)C(NC(=O)c3cccc(C)c3)(C(F)(F)F)N=C2c2ccccc2)cc1 (centres undefined),inactive
19,O=C(Nc1ccc(F)cc1F)c1ccc2c(=O)n3c(nc2c1)CCCCC3,inactive
20,O=C(Nc1nnc(C2CC2)s1)c1ccccn1,5.62 µM (active)
21,COC(=O)c1ccc(NC(=O)CSc2n[nH]c(-c3ccccc3)n2)cc1,inactive
22,Cc1ccc(N2CC(c3nnc(Cc4ccccc4Cl)o3)CC2=O)cc1 (centres undefined),inactive

row,SMILES,Potency
1,CCc1cccc(-n2nnc(-c3nsc(NC(=O)c4ccc(C)cc4)n3)c2C)c1,inactive
2,N#Cc1c(Cl)nc(-c2cccnc2)nc1-c1ccccc1,70.8 µM (active)
3,O=C(/C=C/c1ccccc1)N1CCN(Cc2cc(=O)n3nc(-c4ccccc4F)sc3n2)CC1,inactive
4,CC(C)S(=O)(=O)c1oc(-c2ccc(F)cc2)nc1S(=O)(=O)c1ccc(F)cc1,inactive
5,Cc1cc(C(=O)N/N=C/c2ccccn2)c2ccccc2n1,inactive
6,Clc1cccc(N=C2NN=C(c3ccc4c(c3)OCCO4)CS2)c1,inactive
7,CS(=O)(=O)c1ccc2c(c1)SC1=NC(=O)/C(=C/c3ccco3)C(=N)N12,50.1 µM (active)
8,CCOC(=O)c1c(-c2ccccc2)oc2ccc(OCC(N)=O)cc12,inactive
9,O=C(NCc1cccnc1)C(=O)Nc1nc(-c2ccccc2)cs1,inactive
10,COc1ccc(C(=O)NNc2cc(C)nc(NNC(=O)c3ccc(OC)cc3)n2)cc1,inactive
11,CCN(CC)c1ccc(NC(=O)Cn2nc3c(cc2=O)CCCC3)c(C)c1,inactive
12,CC(=O)Nc1ccc(S(=O)(=O)Oc2ccc(/C=N/N=C3/NC(=O)C(CC(=O)O)S3)cc2)cc1 (centres undefined),50.1 µM (active)
13,O=C(c1ccc(C(F)(F)F)cc1)N1CCC(c2nc(-c3ccc(S(=O)(=O)N4CCCC4)cc3)no2)CC1,inactive
14,Cc1oc2cc(Br)c(O)c(Br)c2c1C(=O)c1ccccc1,inactive
15,COc1ccc(N=C(C)c2sc3ccccc3c2O)cc1,inactive
16,Cn1c(Nc2ccccc2)cc(=O)n(C)c1=O,inactive
17,CCc1nnc(NC(=O)c2ccc(S(=O)(=O)NC3CCCCC3)cc2)s1,inactive
18,CC(=O)c1c(C)n(S(=O)(=O)c2ccc(Cl)cc2)c2ccc(NS(=O)(=O)c3ccc(Cl)cc3)cc12,inactive
19,CCOc1cccc2c1N[C@@H](c1ccc(C(=O)O)cc1)[C@H]1CC=C[C@@H]21,15.8 µM (active)
20,COc1ccc(OC)c(NC(=O)CN(C)CCOc2ccc(Br)cc2)c1,inactive
21,CC(C)c1ccc(Nc2ncccc2C#N)cc1,inactive
22,O=C(CNCCC1=CCCCC1)Nc1ccccc1N1CCCCCC1,56.2 µM (active)

row,SMILES,Potency
1,CCC(C)Nc1oc(-c2ccc(COc3ccc(Cl)cc3)o2)nc1C#N (centres undefined),inactive
2,O=C(NCCCO)C(=O)Nc1c2c(nn1-c1ccc(F)cc1)CSC2,inactive
3,N#CC1=C(N)N(c2ccccc2)C2=C(C(=O)CCC2)C1c1ccccc1 (centres undefined),inactive
4,O=S(=O)(O)Oc1c[nH]c2ccccc12,44.7 µM (active)
5,CCc1ccc(NC(=O)c2sc3nc4c(cc3c2N)CN(CC)CC4)cc1,35.5 µM (active)
6,C#CCOCCOCCOCCNc1nc(N2CCN(C(=O)Cn3cc(CCCCN)nn3)CC2)nc(N2CCN(C(=O)[C@H](CCCCN)n3cc(CCC(=O)O)nn3)CC2)n1,inactive
7,COc1ccc(NC(=O)C2CCN(c3ccc(Sc4ccc(C)cc4)nn3)CC2)c(OC)c1,inactive
8,Cc1ccc(/C=C2\SC(=S)N(CCC(=O)Nc3ccc(O)cc3)C2=O)cc1,inactive
9,COc1ccc(CNC(=O)COCc2cc(-c3cccs3)on2)cc1OC,inactive
10,COc1ccc(-c2nc(CN3CCC(C(=O)NCc4ccccc4)CC3)c(C)o2)cc1OC,inactive
11,COc1cc(OC)c2ccc(=O)oc2c1C(CCN1CCN(c2ccccc2)CC1)c1ccc2c(c1)OCO2 (centres undefined),25.1 µM (active)
12,Cc1ccc(Nc2ccccc2N)cc1,44.7 µM (active)
13,CC(C)(C)OC(=O)N1CCC(c2c(C(=O)N3CCc4ccccc4C3)cnn2-c2ccc(F)cc2)CC1,inactive
14,Cc1cc(C)cc(NC(=S)NCc2ccc(F)cc2)c1,inactive
15,CCc1ccc(NC(=O)CSc2nc3c([nH]c4ccccc43)c(=O)n2-c2cccc(OC)c2)cc1,inactive
16,CC(C)(C)OC(=O)N1CCC(c2c(C(=O)NCc3ccccn3)cnn2-c2ccc(F)cc2)CC1,inactive
17,Cc1ccc(S(=O)(=O)NCc2nc3nc(C)cc(C)n3n2)cc1,inactive
18,Cc1ccccc1CNC(=O)c1cccc(NC(=O)c2nsc3ccccc23)c1,inactive
19,O=C(C1CCCN(S(=O)(=O)c2cccc3nonc23)C1)N1CCN(c2ccccc2F)CC1 (centres undefined),inactive
20,O=C(CCN1C(=O)/C(=C/c2cccs2)SC1=S)NNC(=O)c1cccc(O)c1,inactive
